Experimental data as given in the supplement of paper PMC12645437, “Orthogonal IMiD-Degron Pairs Induce Selective Protein Degradation in Cells” (ACS Chemical Biology, 2025).
Whole data set: some 8,300 sequences, median “log2 fold change of degron read counts, EGFP-low vs EGFP+ sorted cells (limma voom), compound-induced degradation” near -1.1, cut for the highest 2% near 3.2. For the sample, the highest values were picked, then their nearest neighbours and some sequences at random.

T1: CRBN, Q96SW2
T1 chain: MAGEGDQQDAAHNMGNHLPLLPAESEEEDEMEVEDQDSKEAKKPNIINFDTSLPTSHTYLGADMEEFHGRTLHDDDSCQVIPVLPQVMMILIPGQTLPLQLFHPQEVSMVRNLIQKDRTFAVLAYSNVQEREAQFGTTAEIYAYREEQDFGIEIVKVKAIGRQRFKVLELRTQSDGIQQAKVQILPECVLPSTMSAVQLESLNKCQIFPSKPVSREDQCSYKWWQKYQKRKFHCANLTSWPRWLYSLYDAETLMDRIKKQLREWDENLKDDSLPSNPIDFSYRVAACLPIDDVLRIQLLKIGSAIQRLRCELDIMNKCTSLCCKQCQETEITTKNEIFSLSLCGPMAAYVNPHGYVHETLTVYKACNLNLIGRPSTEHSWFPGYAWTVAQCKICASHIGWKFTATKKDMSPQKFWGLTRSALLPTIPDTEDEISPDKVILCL


Target: T1, CRBN, Q96SW2
Test: log2 fold change of degron read counts, EGFP-low vs EGFP+ sorted cells (limma voom), compound-induced degradation; higher = more compound-induced degradation of the degron-EGFP fusion; degrons are variants of IKZF1/3 zinc finger 2; compound dose not given here
Conditions: Jurkat, 18 h
[1] = compound: compound 19 (5-tert-butyl-thalidomide)
[2] = compound: compound 22 (5-morpholino-thalidomide)
[3] = compound: compound 33 (diphenyl IMiD analogue)
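Further: pooled lentiviral library of zinc finger degron-EGFP fusions in mCherry-positive Jurkat cells, FACS-sorted after compound exposure, with degron abundance counted by next-generation sequencing.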

| Sequence | log2 fold change of degron read counts [1] | log2 fold change of degron read counts [2] | log2 fold change of degron read counts [3] | log2 fold change of degron read counts (compound: thalidomide) |
| --- | --- | --- | --- | --- |
| FSCEQCGAHFTQKGNLLRHIKL [46F_47S_49E_50Q_52G_53A_54H_55F_67L_, Q9UKT9] | -1.34 | -2.19 | -1.26 | -1.95 |
| FICPVCGACFTQKGNLLRHIKL [46F_47I_49P_50V_52G_53A_54C_55F_67L_, Q9UKT9] | -0.981 | 2.06 | 2.04 | 2.16 |
| FTCPVCGACFTQKGNLLRHIKL [46F_47T_49P_50V_52G_53A_54C_55F_67L_, Q9UKT9] | 0.948 | 2.51 | 2.73 | 3.33 |
| FECPVCGACFTQKGNLLRHIKL [46F_47E_49P_50V_52G_53A_54C_55F_67L_, Q9UKT9] | 0.122 | -0.609 | 2.52 | 2.75 |
| FNCDICGAHFTQKGNLLRHIKL [46F_47N_49D_50I_52G_53A_54H_55F_67L_, Q9UKT9] | 0.871 | -0.896 | -1.51 | -1.76 |
| FWCDICGAHFTQKGNLLRHIKL [46F_47W_49D_50I_52G_53A_54H_55F_67L_, Q9UKT9] | 2.34 | 3.41 | 0.744 | -0.669 |
| FYCDICGAHFTQKGNLLRHIKL [46F_47Y_49D_50I_52G_53A_54H_55F_67L_, Q9UKT9] | 2.51 | 3.38 | 0.931 | -1.03 |
| FECDICGAHFTQKGNLLRHIKL [46F_47E_49D_50I_52G_53A_54H_55F_67L_, Q9UKT9] | -1.93 | -3.04 | -0.896 | -0.791 |
| FCCDICGAHFTQKGNLLRHIKL [46F_47C_49D_50I_52G_53A_54H_55F_67L_, Q9UKT9] | 0.131 | -0.464 | -0.191 | -0.916 |
| FQCDICGAHFTQKGNLLRHIKL [46F_47Q_49D_50I_52G_53A_54H_55F_67L_, Q9UKT9] | -1.42 | -0.152 | -0.605 | 1.82 |
| LCCNQCGFRCTQKGNLLRHIKL [46L_47C_49N_50Q_52G_53F_54R_55C_67L_, Q9UKT9] | -1.39 | -1.65 | -1.27 | -1.01 |
| FTCEICGAFFTQKGNLLRHIKL [46F_47T_49E_50I_52G_53A_54F_55F_67L_, Q9UKT9] | -0.327 | 0.0883 | 0.985 | 1.57 |
| FDCNICGAFFTQKGNLLRHIKL [46F_47D_49N_50I_52G_53A_54F_55F_67L_, Q9UKT9] | -1.62 | -1.63 | -0.882 | -0.692 |
| LDCEICGFECTQKGNLLRHIKL [46L_47D_49E_50I_52G_53F_54E_55C_67L_, Q9UKT9] | -1.93 | -2.68 | -2.74 | -1.97 |
| FQCNICGAKFTQKGNLLRHIKL [46F_47Q_49N_50I_52G_53A_54K_55F_67L_, Q9UKT9] | -1.16 | 1.71 | -0.442 | 3.26 |
| FGCPICGAKFTQKGNLLRHIKL [46F_47G_49P_50I_52G_53A_54K_55F_67L_, Q9UKT9] | 3.59 | 1.76 | -0.616 | 1.31 |
| FCCPICGAKFTQKGNLLRHIKL [46F_47C_49P_50I_52G_53A_54K_55F_67L_, Q9UKT9] | 2.65 | 2.05 | 0.122 | 2.09 |
| FQCPICGAKFTQKGNLLRHIKL [46F_47Q_49P_50I_52G_53A_54K_55F_67L_, Q9UKT9] | 0.535 | 3 | 0.562 | 3.44 |
| FTCPICGAKFTQKGNLLRHIKL [46F_47T_49P_50I_52G_53A_54K_55F_67L_, Q9UKT9] | 0.0311 | 2.04 | -0.046 | 2.35 |
| FSCPICGAKFTQKGNLLRHIKL [46F_47S_49P_50I_52G_53A_54K_55F_67L_, Q9UKT9] | 2.33 | 1.67 | -0.456 | 1.28 |
| FNCPICGAKFTQKGNLLRHIKL [46F_47N_49P_50I_52G_53A_54K_55F_67L_, Q9UKT9] | 2.07 | 0.6 | -1.08 | 0.72 |
| FMCPICGAKFTQKGNLLRHIKL [46F_47M_49P_50I_52G_53A_54K_55F_67L_, Q9UKT9] | -0.0561 | 0.0581 | 0.821 | 0.888 |
| FYCNICGAKFTQKGNLLRHIKL [46F_47Y_49N_50I_52G_53A_54K_55F_67L_, Q9UKT9] | 1.97 | 2.19 | -0.298 | -0.655 |
| FACPICGAKFTQKGNLLRHIKL [46F_47A_49P_50I_52G_53A_54K_55F_67L_, Q9UKT9] | 3.43 | 1.44 | -1.12 | 0.992 |
| FMCNICGAKFTQKGNLLRHIKL [46F_47M_49N_50I_52G_53A_54K_55F_67L_, Q9UKT9] | -1.58 | -1.36 | -0.574 | -0.374 |
| FVCPICGAKFTQKGNLLRHIKL [46F_47V_49P_50I_52G_53A_54K_55F_67L_, Q9UKT9] | -0.253 | 1.93 | -0.152 | 2.45 |
